We go through 6 compounds from PubChem BioAssay (NCATS).

Inconclusive results are not listed. Active and inactive are the calls of the source. Unless noted, the call rests on the fitted dose curve; in most records, active means well fitted curve in the direction sought with a large enough effect; inconclusive means small, poorly fitted or top-dose-only effect, or another doubt; inactive means no such curve, though single readings can be large; an effect the other way counts as inactive or inconclusive.

Assay [1] is described as follows: qHTS Assay for Lipid Storage Modulators (AID 1519; calls by dose curve; on activity change, negative = inhibition: on the % scale 0 is the no-effect control and ±100 the full control effect). To be noted: Drosophila S3 cells, BODIPY lipid droplet/cell ratio, laser cytometry, cells loaded with oleic acid; for activity change, negative = inhibition: at 57.5 µM (top of the series). Put shortly:
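Cells seeded at 5,000 per well were treated with compounds over a concentration series and loaded with oleic acid (400 uM, as added). Lipid droplet fluorescence (488 nm excitation, 500-530 nm channel) was read by laser-scanning cytometry and normalized to 20 uM Triacsin C.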

In assay [2] the target is ATP-dependent 6-phosphofructokinase (Trypanosoma brucei brucei) (UniProt O15648). As to the kind of experiment: qHTS Assay to Find Inhibitors of T. brucei phosphofructokinase: hit validation (AID 492961).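 Further: luminescence reports ADP formed as PFK phosphorylates fructose-6-phosphate with ATP; on the % scale 0 is the no-effect control and ±100 the full control effect.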 To be noted: T. brucei PFK, ADP-Glo luminescence; series mostly up to 24.3 µM. In outline:
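Reaction: 0.1 M triethanolamine pH 8.0, 5 mM MgCl2, F6P 0.5 mM, ATP 0.1 mM, PFK 1.25 nM, 45 min RT. Read-out: ADP-Glo luminescence. Analysis: concentration-response fits, classed by r2 and efficacy.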

Assay [3] has as its target Ubiquitin carboxyl-terminal hydrolase 1 (Homo sapiens) (UniProt O94782). Nature of the assay: Inhibitors of USP1/UAF1: Pilot qHTS (AID 504865). Further: nearly all actives have a fitted effect of over 35% in size. Further: potency means the concentration at half of the fitted maximal effect.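 On activity change, negative = inhibition: rhodamine fluorescence freed from ubiquitin-rhodamine substrate followed over time; top concentration of the series differs between compounds; on the % scale 0 is the no-effect control and ±100 the full control effect.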 The note with it: purified USP1/UAF1, Ub-rhodamine cleavage fluorescence; series mostly up to 114 µM. Put shortly:
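Kinetic fluorescence assay: 1nM USP1/UAF1, 15 min compound preincubation, then 150nM Ub-Rho; 480/540 nm.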

The target in assay [4] is Luciferin 4-monooxygenase (Photinus pyralis) (UniProt P08659). As to the kind of experiment: Biochemical firefly luciferase enzyme assay for NPC (AID 624030).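 Further: purified P. pyralis luciferase at 10 nM with luciferin and ATP substrate; 0% = DMSO and -100% = full luciferase inhibition by PTC124 control; nearly all actives have a fitted effect of over 70% in size.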 The note with it: purified P. pyralis luciferase, luminescence, 5 min; series mostly up to 24.9 µM. Put shortly: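 Counter-screen for direct inhibition of the luciferase enzyme by approved-drug library compounds, run at 10 nM enzyme in 50 mM Tris acetate (final). Luminescence was read within 5 min of enzyme-buffer addition and normalized to PTC124 versus DMSO (0%).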

A short description of assay [5]: qHTS profiling for inhibitors of Plasmodium falciparum proliferation (AID 504749). Further: potency means the concentration at half of the fitted maximal effect.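 On activity, negative = inhibition: 0% = DMSO vehicle and full inhibition = artemisinin control.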 On all read-outs here: nearly all actives have a fitted effect of over 60% in size. The note with it: P. falciparum in erythrocytes, SYBR Green DNA, 72 h; for activity, negative = inhibition: at 28.7 µM (top of the series). In outline:
(§1)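 P. falciparum-infected erythrocytes (0.3% parasitemia, 2.5% hematocrit final) were exposed to compounds for 72 h at 37 C in 5% CO2, then lysed with SYBR Green buffer overnight at room temperature; parasite DNA fluorescence was normalized to artemisinin and DMSO controls.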

Another assay has as its system 3D7. Described as above. To be noted: P. falciparum in erythrocytes, SYBR Green DNA, 72 h; series mostly up to 12.8 µM. Put shortly:
as §1

A further assay has as its system C2A. Described as above. The note with it: P. falciparum in erythrocytes, SYBR Green DNA, 72 h; series mostly up to 12.8 µM. Put shortly: as §1
The subject of the next assay is CP201. Described as above. To be noted: P. falciparum in erythrocytes, SYBR Green DNA, 72 h; series mostly up to 12.8 µM. Put shortly: as §1
The test system of the next assay is CP211. The assay is described as above. The note with it: P. falciparum in erythrocytes, SYBR Green DNA, 72 h; series mostly up to 12.8 µM. Put shortly:
as §1

For another assay, the system named is CP237. The description is as above. To be noted: P. falciparum in erythrocytes, SYBR Green DNA, 72 h; series mostly up to 12.8 µM. In outline:
as §1

A further assay relates to CP252. The assay is described as above. The note with it: P. falciparum in erythrocytes, SYBR Green DNA, 72 h; series mostly up to 12.8 µM. Put shortly: as §1
For a further assay, the system named is CP262. The assay is described as above. To be noted: P. falciparum in erythrocytes, SYBR Green DNA, 72 h; series mostly up to 12.8 µM. In outline:
as §1

The subject of the next assay is CP268. The assay is described as above. To be noted: P. falciparum in erythrocytes, SYBR Green DNA, 72 h; series mostly up to 12.8 µM. Put shortly: as §1
The subject of the next assay is CP305. The assay is described as above. To be noted: P. falciparum in erythrocytes, SYBR Green DNA, 72 h; series mostly up to 12.8 µM. In outline:
as §1

For another assay, the system named is CP315. The description is as above. To be noted: P. falciparum in erythrocytes, SYBR Green DNA, 72 h; series mostly up to 12.8 µM. Put shortly: as §1
In a further assay the test system is CP329. The description is as above. The note with it: P. falciparum in erythrocytes, SYBR Green DNA, 72 h; series mostly up to 12.8 µM. In outline: as §1
A further assay relates to HB3. Described as above. To be noted: P. falciparum in erythrocytes, SYBR Green DNA, 72 h; series mostly up to 12.8 µM. Put shortly:
as §1

A further assay deals with JCK. The description is as above. The note with it: P. falciparum in erythrocytes, SYBR Green DNA, 72 h; series mostly up to 12.8 µM. In outline:
as §1

The test system of the next assay is PAD. Described as above. The note with it: P. falciparum in erythrocytes, SYBR Green DNA, 72 h; series mostly up to 12.8 µM. Put shortly:
as §1

Another assay relates to PC49. Described as above. To be noted: P. falciparum in erythrocytes, SYBR Green DNA, 72 h; series mostly up to 12.8 µM. In outline: as §1
Setting [6] is: measured here: cell count channel max response.
The mark [7] stands for this setting: measured here: lipid channel max response.

Sequence of Ubiquitin carboxyl-terminal hydrolase 1 (Homo sapiens) (O94782 whole entry, looked up): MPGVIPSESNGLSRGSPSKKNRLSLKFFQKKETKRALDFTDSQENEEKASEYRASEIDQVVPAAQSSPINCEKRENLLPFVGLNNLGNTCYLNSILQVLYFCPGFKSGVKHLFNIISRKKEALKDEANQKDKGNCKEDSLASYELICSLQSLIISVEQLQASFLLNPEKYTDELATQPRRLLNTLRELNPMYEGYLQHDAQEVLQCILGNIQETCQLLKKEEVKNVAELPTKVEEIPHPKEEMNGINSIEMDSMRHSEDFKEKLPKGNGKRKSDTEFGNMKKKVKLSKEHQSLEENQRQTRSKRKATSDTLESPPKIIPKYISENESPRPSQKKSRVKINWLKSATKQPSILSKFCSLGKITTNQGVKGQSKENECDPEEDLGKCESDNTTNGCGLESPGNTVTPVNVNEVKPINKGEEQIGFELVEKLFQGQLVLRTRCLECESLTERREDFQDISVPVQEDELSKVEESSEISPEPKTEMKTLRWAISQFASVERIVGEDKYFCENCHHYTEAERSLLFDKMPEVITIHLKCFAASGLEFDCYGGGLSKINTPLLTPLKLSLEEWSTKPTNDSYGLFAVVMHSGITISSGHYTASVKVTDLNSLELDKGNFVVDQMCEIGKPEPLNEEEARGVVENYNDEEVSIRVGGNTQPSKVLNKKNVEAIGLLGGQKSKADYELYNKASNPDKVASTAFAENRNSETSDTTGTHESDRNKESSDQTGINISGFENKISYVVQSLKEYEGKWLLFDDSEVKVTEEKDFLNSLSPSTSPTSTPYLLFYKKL
Sequence of Luciferin 4-monooxygenase (Photinus pyralis) (P08659 whole entry, looked up): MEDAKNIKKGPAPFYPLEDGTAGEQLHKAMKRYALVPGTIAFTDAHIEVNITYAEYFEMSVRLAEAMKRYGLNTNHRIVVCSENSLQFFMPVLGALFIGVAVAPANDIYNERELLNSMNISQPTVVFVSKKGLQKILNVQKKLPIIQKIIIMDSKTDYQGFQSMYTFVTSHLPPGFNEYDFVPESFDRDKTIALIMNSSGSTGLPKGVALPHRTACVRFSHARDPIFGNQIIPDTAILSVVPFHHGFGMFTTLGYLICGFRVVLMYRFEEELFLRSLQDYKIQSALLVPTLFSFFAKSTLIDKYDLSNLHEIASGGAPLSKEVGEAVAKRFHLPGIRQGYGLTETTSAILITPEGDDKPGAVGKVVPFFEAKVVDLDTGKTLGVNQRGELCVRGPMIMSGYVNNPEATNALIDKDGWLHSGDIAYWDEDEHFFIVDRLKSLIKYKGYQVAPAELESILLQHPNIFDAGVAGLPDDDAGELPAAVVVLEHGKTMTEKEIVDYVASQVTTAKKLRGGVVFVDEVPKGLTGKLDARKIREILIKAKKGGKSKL
Sequence of ATP-dependent 6-phosphofructokinase (Trypanosoma brucei brucei) (O15648 whole entry, looked up): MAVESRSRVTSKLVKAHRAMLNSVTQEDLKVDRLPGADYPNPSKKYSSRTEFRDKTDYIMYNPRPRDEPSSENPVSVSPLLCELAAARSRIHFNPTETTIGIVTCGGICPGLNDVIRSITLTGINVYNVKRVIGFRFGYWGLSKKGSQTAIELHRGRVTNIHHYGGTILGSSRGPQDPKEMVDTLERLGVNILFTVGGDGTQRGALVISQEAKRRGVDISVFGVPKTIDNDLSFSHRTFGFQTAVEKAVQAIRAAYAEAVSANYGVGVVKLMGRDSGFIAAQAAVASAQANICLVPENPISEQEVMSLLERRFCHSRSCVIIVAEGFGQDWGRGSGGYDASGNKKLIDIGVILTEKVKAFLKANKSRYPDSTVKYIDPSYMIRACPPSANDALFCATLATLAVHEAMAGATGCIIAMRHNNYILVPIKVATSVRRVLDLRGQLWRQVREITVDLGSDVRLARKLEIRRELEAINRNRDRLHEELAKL

In the case of `OCC1OC([S-])[C@H](O)C(O)C1O.[Au+]` (stereo not given in full), the activity change, negative = inhibition in assay [1] is 9.01% (inactive). For the same compound, the figures for the max response in assay [1] (setting [6]) and in assay [1] (setting [7]) were 5.52% and 19.8%, respectively. Also, the compound was classed as inactive in assay [2]. Moreover, the Potency result (in assay [3]; in [4]; with 3D7; in the assay on C2A; with CP201; in the assay on CP211) was “inactive” each time. For the same compound, the Potency entry in the assay with CP237, in the assay on CP252, with CP262, with CP268, in the assay with CP305 and in the assay with CP315 was “inactive” throughout. In addition, the Potency result with CP329, in the assay on HB3, with JCK, with PAD and in the assay with PC49 was “inactive” each time. In addition, the figures for the activity, negative = inhibition in assay [5] (parasite line A) and in assay [5] (parasite line B) were -14% (inactive) and -7.29% (inactive), respectively.
Turning to `OCC1O[C@H](OC2C(CO)O[C@@](O)(CO)C2O)C(O)C(O)C1O` (stereo not given in full), the activity change, negative = inhibition in assay [1] was 5.94% (inactive). Besides, the max response in [1] (setting [6]) amounted to 14.3%; in assay [1] (setting [7]), 24%. Moreover, in assay [2], the compound was called inactive. Besides, the Potency entry (in assay [3]; in assay [4]; in the assay on 3D7; in the assay with C2A; in the assay with CP201; with CP211) was “inactive” in each case. Moreover, the Potency result in the assay on CP237, in the assay on CP252, in the assay with CP262, with CP268, in the assay on CP305 and in the assay on CP315 was “inactive” in each case. Also, the Potency result with CP329, in the assay on HB3, in the assay on JCK, in the assay on PAD and in the assay on PC49 was “inactive” in each case. Besides, the values for the activity, negative = inhibition in [5] (parasite line A) and in assay [5] (parasite line B) were 9.31% (inactive) and 4.3% (inactive), respectively.
As to `COc1ccc2cc1Oc1ccc(cc1)CC1c3c(cc4c(c3Oc3cc5c(cc3OC)CCN(C)C5C2)OCO4)CCN1C` (stereo not given), in assay [1], the activity change, negative = inhibition is 10.7% (inactive). For the same compound, the max response in assay [1] (setting [6]) is 5.9%; in assay [1] (setting [7]), 21%. Also, in [2], the call was inactive. For the same compound, in assay [4], the Potency result was “inactive”. Moreover, the Potency is 8.91 µM (active) in assay [5] (parasite line A); 10 µM (active) in [5] (parasite line B); 11.2 µM (active) in the assay with 3D7; 11.2 µM (active) in the assay with C2A; 12 µM (active) with CP211; 2.82 µM (active) in the assay on CP237. In addition, the Potency is 8.91 µM (active) in the assay with CP252; 8.49 µM (active) with CP262; 13.5 µM (active) with CP268; 9.53 µM (active) with CP305; 7.08 µM (active) in the assay on HB3; 8.91 µM (active) with PAD.
Consider `CN(C)CCc1c[nH]c2ccc(CC3COC(=O)N3)cc12` (stereo not given), for which the activity change, negative = inhibition in [1] was 10.6% (inactive). Moreover, the figures for the max response in assay [1] (setting [6]) and in assay [1] (setting [7]) were -1.36% and 11.4%, respectively. The call in [2] was inactive. The Potency entry (in [4]; with 3D7; in the assay on C2A; with CP201; with CP211; in the assay on CP237) was “inactive” each time. The Potency entry with CP252, in the assay on CP268, in the assay with CP305, in the assay with CP315, in the assay on CP329 and with HB3 was “inactive” each time. The Potency entry in the assay with JCK, in the assay on PAD and in the assay with PC49 was “inactive” in each case. The activity, negative = inhibition in assay [5] (parasite line A) was -2.15% (inactive); in assay [5] (parasite line B), 12.7% (inactive).
As for `Cc1cc(O)c(C=O)c2c1C(=O)Oc1c(C)c(O)c3c(c1O2)C(O)OC3=O` (stereo not given), the activity change, negative = inhibition in [1] is 13.7% (inactive). For the same compound, the max response turned out to be 7.17% in assay [1] (setting [6]) and 21% in assay [1] (setting [7]). Also, the Potency in assay [3] was 39.8 µM (active).
Turning to `CC(=O)N[C@@H]1C(O)OC(CO)C(O)C1O` (stereo not given in full), the activity change, negative = inhibition in [1] was 4.62% (inactive). Further, the max response in [1] (setting [6]) amounted to 4.28%; in assay [1] (setting [7]), 11.6%. The outcome in assay [2] was inactive. Further, the Potency entry (in [3]; in assay [4]; in the assay with 3D7; in the assay on C2A; with CP201; with CP211) was “inactive” in each case. Besides, the Potency entry with CP237, in the assay with CP252, in the assay with CP262, in the assay with CP268, with CP305 and in the assay on CP315 was “inactive” throughout. Further, the Potency entry with CP329, with JCK, with PAD and in the assay with PC49 was “inactive” each time. Moreover, the activity, negative = inhibition was 3.66% (inactive) in assay [5] (parasite line A) and 14.7% (inactive) in [5] (parasite line B).
